Only some compounds are listed: those with a hit (about 27% of all), similar ones and a draw of the others.
CYP2C19 activ = human CYP2C19 activators, primary screen, biochemical, luminescence. Cytochrome P450 2C19 (Homo sapiens), P33261. activation factor at 5 µM. recombinant CYP2C19, luciferin-H EGE luminescence; stronger effect = higher value; 0 = fully inhibited enzyme, 1 = untreated enzyme. AID 1025, 2008. 96,000 tested, under 10 active;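 active = activation factor of at least 2 at 5 µM in the primary screen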;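 note: 0 = wells with 2.5 mM tranylcypromine and 1 = vehicle-only wells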
CYP2C9 inh = blockers of cytochrome P450 2C9 activity – biochemical, luminescence, ADME assay, primary screen; P11712; CYP2C9 Supersomes, luciferin-H conversion; inhibition, % at 5 µM; actives 20% (n = 96,000);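 active = blocking of liver enzyme CYP2C9 beyond about 50% at 5 µM, limit read from the data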
Target sequence (P11712 whole entry, looked up): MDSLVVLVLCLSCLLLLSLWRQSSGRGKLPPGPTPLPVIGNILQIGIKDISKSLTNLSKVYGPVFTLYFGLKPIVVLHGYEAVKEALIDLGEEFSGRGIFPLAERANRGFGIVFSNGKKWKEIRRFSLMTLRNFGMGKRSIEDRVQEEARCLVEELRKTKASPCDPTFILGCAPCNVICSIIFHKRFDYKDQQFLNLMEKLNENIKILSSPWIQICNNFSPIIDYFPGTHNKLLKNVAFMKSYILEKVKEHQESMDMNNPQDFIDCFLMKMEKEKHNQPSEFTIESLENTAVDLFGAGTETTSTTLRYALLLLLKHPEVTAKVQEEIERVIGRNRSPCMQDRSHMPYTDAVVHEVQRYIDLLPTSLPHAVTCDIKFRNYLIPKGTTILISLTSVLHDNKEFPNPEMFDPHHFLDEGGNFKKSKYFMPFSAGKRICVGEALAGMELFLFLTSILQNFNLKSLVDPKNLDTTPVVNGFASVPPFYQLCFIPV
PTK2B oligo ant = antagonists of Pyk2 self-association, primary screen, Q293 cells, FERM NanoBiT luminescence, HTS; z-score (the deposit names both 25 µM and 10 µM); actives 0.83% (n = 99,000); Protein-tyrosine kinase 2-beta (Homo sapiens), Q14289; stronger effect = lower value;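 active = Z-score of -3 or lower, scaled per plate to the spread of control and sample wells; inactive = z-score above -3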;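 note: negative z-score means lost luminescence so less FERM oligomerization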
Cav3 T inh = Cav3.2 calcium influx blockers – cell-based, Fluo-4 calcium fluorescence, FDSS, MLSMR library, primary screen | AID 449739, 2010 | B-score at 10 µM | Voltage-dependent T-type calcium channel subunit alpha-1H (Homo sapiens), O95180 | actives 4% (n = 100,000) | Cav3.2-expressing cells; stronger effect = lower value;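 active = single-dose well whose peak fluorescence ratio is a statistical outlier from its plate by either plate-standardised score or position-corrected B-score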
CYP2C19 inh = blockers of cytochrome P450 2C19 activity – biochemical, luminescence, ADME assay, primary screen; P33261; CYP2C19 Supersomes, luciferin-H EGE luminescence, 30 min; inhibition, % at 5 µM; actives 21% (n = 96,000);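 active = CYP2C19 inhibition above a set limit at 5 µM in the primary screen, cut at about 50% in these data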;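 note: plate controls were negative control wells for no effect and 2.5 mM tranylcypromine positive control for full effect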
CYP2C9 activ = human CYP2C9 activators, primary screen, biochemical, luminescence; actives 1.4% (n = 96,000); Cytochrome P450 2C9 (Homo sapiens), P11712; activation factor at 5 µM; recombinant CYP2C9, luciferin-H conversion; stronger effect = higher value; factor 1 = untreated enzyme, 0 = blocked;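 active = activation factor of 2 or more for CYP2C9 at a 5 µM dose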;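 note: 0 = sulfaphenazole-blocked wells and 1 = vehicle-only wells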
* = called active by the depositor; x = not tested or not shown.

SMILES	CYP2C19 activ	CYP2C9 inh	PTK2B oligo ant	Cav3 T inh	CYP2C19 inh	CYP2C9 activ
CCN(CC)S(=O)(=O)c1ccc(N2CCOCC2)c(NC(=O)C(=O)c2c(-c3ccccc3)cc3ccccn23)c1	0.7	86.5*	-0.5	1.31	28.9	0.1
c1ccc2[nH]c(CSc3nccs3)nc2c1	x	x	-0.18	0.559	x	x
CCCc1ccc(-c2cc(C(=O)N/N=C/c3ccc([N+](=O)[O-])o3)c3ccccc3n2)cc1	0.5	95.8*	0.02	x	51.1*	0
c1ccc(Cn2nnc(-c3ccccc3)n2)cc1	x	x	-1.15	-1.77	x	x
COC(=O)C1(S(=O)(=O)c2cccc3nsnc23)CC1	x	x	-0.35	0.401	x	x
Cc1ccc(NC(=O)CSC2=C(C#N)C(c3ccco3)C3=C(CCCC3=O)N2)cc1 (stereo unspecified)	0.8	43.3	-1.32	-0.508	17.8	0.6
Cc1noc(C)c1COC(=O)c1ccccc1NC(=O)Cc1ccccc1	0	97.5*	-0.95	-1.88	99.0*	0
N#CC1=C2SCN(Cc3ccco3)CN2C(=O)CC1c1cccc2ccccc12 (stereo unspecified)	1.1	41.7	-1.77	0.21	-7.5	0.6
COc1ccc2cc(S(=O)(=O)N3CCCCC3)ccc2c1S(=O)(=O)N1CCCCC1	0.8	51.7*	-0.57	0.038	25.0	0.5
O=c1c(Cc2ccc(Cl)cc2Cl)c(O)ccn1Cc1ccc(Cl)cc1	0.5	12.7	-2.72	-2.42	54.5*	0.9
COCC(C)n1c(SCC(=O)NCCC2=CCCCC2)nc2ccccc2c1=O (stereo unspecified)	0.2	86.7*	-0.32	-3.98	84.2*	0.1
COCCn1c(C2CCCCC2)nc2sc3ccccc3c(=O)c2c1=O	0.4	76.7*	0.68	x	61.4*	0.2
Cc1occc1C(=O)NNC(=O)Cc1ccccc1	0.9	25.5	0.79	-0.488	12.1	0.7
COc1cc(Cc2nc3ccc(S(=O)(=O)N4CCOCC4)cc3[nH]2)cc(OC)c1OC	0.9	6.8	2.79	-0.688	5.3	0.9
O=C(C1CCC1)N(CCc1ccccc1)Cc1nc2ccccc2c(=O)[nH]1	0.4	85.1*	1.57	-0.138	64.4*	0.1
COc1ccc(-c2ccc(SCC(=O)N3c4ccccc4CC3C)nn2)cc1OC (stereo unspecified)	0.8	29.6	-3.22*	0.0609	18.6	0.7
CCC(C)NC(=O)c1ccccc1NC(=O)CN1C(=O)c2ccccc2S1(=O)=O (stereo unspecified)	0.9	84.6*	x	1.16	10.2	0.2
Cn1nc(CC(=O)Nc2ccc3c(c2)OCCO3)c2ccccc2c1=O	1.1	-24.8	0.42	x	-7.6	1.2
O=C(CCNc1ccccc1)c1cccc([N+](=O)[O-])c1	0.3	28.6	-0.67	x	67.1*	0.7
c1ccc2c(c1)NC1(CCCCCC1)n1c-2nc2ccccc21	0.8	51.2*	-0.07	-1.32	22.7	0.5
Cc1cccc(N2CCN(C(=O)COc3cc(=O)n(C)c4ccccc34)CC2)c1C	0.5	-6.4	-0.44	-2.24	51.3*	1.1
CCC(CC)C(=O)Nc1cc(C)cc(C)c1	0.8	25.4	-0.19	0.166	18.1	0.7
CCOC(=O)C1(C(C)(C)CC)CC(CSc2nc3ccccc3[nH]2)OC1=O (stereo unspecified)	x	x	-0.15	-6.83*	x	x
Cc1ccc(S(=O)(=O)N2CCCN(c3nc4cc(C)ccc4cc3C#N)CC2)cc1	x	x	0.04	1.35	x	x
O=C(Cc1sc(-c2ccccc2)nc1-c1ccccc1)Nc1ccccc1	1	51.9*	-1.19	0.244	0.2	0.5
SMILES	CYP2C19 activ	CYP2C9 inh	PTK2B oligo ant	Cav3 T inh	CYP2C19 inh	CYP2C9 activ
c1ccc(N2CCN(c3nnc(Cc4cccnc4)c4ccccc34)CC2)nc1	0.5	25.9	-0.01	-0.59	52.6*	0.7
Cc1cc(C=O)c(C)n1-c1cc(C(F)(F)F)ccc1N1CCOCC1	0.1	21.3	-0.25	-1.48	91.5*	0.8
CCOC(=O)COn1c(=O)c(-c2cccs2)[n+]([O-])c2ccccc21	0.7	27.6	-0.56	-0.948	25.4	0.7
CC(=O)N(C)c1ccc(NC(=S)Nc2ccccc2)cc1	0.7	-14.9	0.3	0.174	33.9	1.1
Cc1cc(C)cc(NC(=O)N2CCCC2C(=O)Nc2ccc(-n3cnnn3)c(C)c2)c1 (stereo unspecified)	0	10.3	0.28	2.61	96.5*	0.9
COc1ccc(N=C2SC(CC(=O)Nc3ccccc3)C(=O)N2CCc2ccccn2)cc1 (stereo unspecified)	x	x	-1.69	x	x	x
CC(=O)c1cccc(NC(=O)COc2ccc(S(=O)(=O)N3CCCCC3)cc2)c1	0.3	67.4*	0.05	x	66.6*	0.3
O=C1CN(C(=O)COC(=O)c2cccc(S(=O)(=O)NCc3ccccc3)c2)c2ccccc2N1	0.6	68.0*	-0.76	-5.98*	43.6	0.3
C[N+]12CCC(CC1)C(OC(=O)C(O)(c1ccccc1)c1ccccc1)C2 (stereo unspecified)	x	x	x	1.24	x	x
COc1ccc(C2CC(c3ccc(Br)cc3)Nc3nc(N)nn32)cc1 (stereo unspecified)	0.8	51.4*	-0.77	-0.673	21.8	0.5
COC(=O)c1nn(-c2ccccc2)c(Cl)c1/C=N/OCc1ccc(Cl)cc1Cl	0.7	66.8*	0.59	-3.77	28.6	0.3
CC1=C(C#N)C(Nc2ccc(Cl)cn2)(C(F)(F)F)C(=O)N1 (stereo unspecified)	0.2	20.8	-1.87	-1.21	82.9*	0.8
CCOC(=O)N1CCN(CC(=O)Nc2c(C(=O)OC)[nH]c3ccc(Cl)cc23)CC1	0.7	27.4	0.16	x	25.8	0.7
O=C1c2ccccc2S(=O)(=O)N1Cc1nnc(-c2ccccc2Br)o1	x	x	2.33	0.177	x	x
O=C(COc1ccc(S(=O)(=O)NC2CCCCC2)cc1)NCCC1=CCCCC1	x	x	0.9	-1.45	x	x
Cc1ccc(S(=O)(=O)NC(CC(=O)O)c2ccccc2)cc1 (stereo unspecified)	1.1	10.3	0.37	-0.137	-9.1	0.9
CCOC(=O)/C(C#N)=C/c1cc(C)n(-c2ccccc2)c1C	0.5	53.8*	-1.12	-2.11	52.4*	0.5
NC(=O)COC(=O)CCCc1nc2ccccc2s1	0.5	-16.2	1.44	-1.25	46.8	1.2
O=C(CN1C(=O)c2ccccc2S1(=O)=O)NCc1ccccc1Cl	0.4	11.2	x	0.614	59.2*	0.9
O=C(CN1C(=O)COc2ccccc21)NCCCN1CCc2ccccc2C1	0.9	2.6	-0.51	1.68	5.9	1
Cc1cc(C)n2nc(-c3cnn(C)c3C(F)(F)F)c(Cl)c2n1	0.7	27.9	-0.07	-0.0747	29.8	0.7
O=C(COc1cc(Cl)c(Cl)cc1Cl)Nc1ccncc1	0	100.0*	2.92	-0.172	98.7*	0
Cc1ccc(CC(=O)N2CCN(c3cccc(C(F)(F)F)c3)CC2)cc1	0.8	46.4	-0.21	-5.36*	17.7	0.5
CCOC(=O)CCC(=O)N1CCOCCN(C(=O)CCC(=O)OCC)CCOCC1	0.9	9.3	-0.23	-0.212	5.4	0.9
COc1ccccc1NS(=O)(=O)c1ccc(O)cc1	0.1	-125.7	-0.47	0.38	86.5*	2.3*
